PDI inh = inhibitors of human protein disulfide isomerase | actives 0.052% (n = 350,000) | P07237 | PDI insulin aggregation turbidity, A650, 90 min | inhibition, % at 10 µM | AID 588391;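 active means mean inhibition across replicates of 30% or more, whatever share of single replicates reach that level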
Target sequence (P07237 whole entry, looked up): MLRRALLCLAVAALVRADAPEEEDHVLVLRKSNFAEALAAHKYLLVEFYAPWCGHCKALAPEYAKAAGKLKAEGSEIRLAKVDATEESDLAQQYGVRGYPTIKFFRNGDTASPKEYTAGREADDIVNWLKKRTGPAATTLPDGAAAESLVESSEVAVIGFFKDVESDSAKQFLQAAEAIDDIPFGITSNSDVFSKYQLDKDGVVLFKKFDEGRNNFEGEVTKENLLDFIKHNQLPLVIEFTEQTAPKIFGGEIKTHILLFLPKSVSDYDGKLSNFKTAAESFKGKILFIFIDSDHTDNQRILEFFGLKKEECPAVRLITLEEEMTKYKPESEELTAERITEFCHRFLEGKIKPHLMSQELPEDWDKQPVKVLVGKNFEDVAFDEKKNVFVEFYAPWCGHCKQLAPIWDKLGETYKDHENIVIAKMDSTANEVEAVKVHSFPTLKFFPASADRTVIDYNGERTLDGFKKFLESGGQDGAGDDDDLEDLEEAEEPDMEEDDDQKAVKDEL
Vif imaging = inhibitors of HIV Vif; HEK293T cells, Vif self-association by quenched fluorescence, imaging, 24 h; inhibition, % at 7.49 µM; actives 0.35% (n = 340,000); in the data active means inhibition above about 50%, passing the limit was not always enough
Glyco luc inh = blocks N-linked glycosylation in D54 reporter cells; D54 ERlucT glycosylation luciferase reporter, 24 h; percent of 100 nM tunicamycin response; reporter increase, % at 12.5 µM; actives 0.23% (n = 360,000); AID 588692;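 active means mean luciferase reporter signal, scaled so untreated is 0 and the glycosylation-blocking control 100, at or above a set limit in every replicate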;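 further: luciferase carries N-glycosylation sites so blocking glycosylation raises the light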
ERp5 inh = inhibitors of human ERp5; Q15084; ERp5 insulin aggregation, absorbance 650 nm, 90 min; inhibition, % at 9.99 µM; actives 0.05% (n = 350,000);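 active means mean replicate inhibition above about 25%, with every replicate also reaching it, limit read from the data, passing the limit was not always enough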
PvdQ inh = P. aeruginosa PvdQ acylase inhibition; purified PvdQ acylase, fluorescence plate reader; inhibition, % at 10 µM; actives 0.063% (n = 340,000); AID 488965; in the data active means inhibition above about 30%, passing the limit was not always enough
Hits are given with their value. In the library only some 0.56% were active in any assay of this set; here they are far more common.

What do the screens show for `CCOC(=O)C1=C(C)N(CCO)C(=O)NC1c1ccccc1` (stereo not drawn)?
PDI inh: inactive; Vif imaging: 63.2; Glyco luc inh: inactive; ERp5 inh: inactive; PvdQ inh: inactive

What do the screens show for `CC1=CC(C/C(C)=C/COc2ccc3ccc(=O)oc3c2)OC1=O` (stereo not drawn)?
Vif imaging: inactive; Glyco luc inh: inactive; ERp5 inh: inactive; PvdQ inh: inactive

How did CCN(CC)CCNc1ccc(CO)c2oc3ccccc3c(=O)c12 do in these assays?
PDI inh: inactive; Glyco luc inh: 43; ERp5 inh: inactive

How did Cc1cc(NCCCn2ccnc2)n2nc(-c3ccc(F)cc3)cc2n1 do in these assays?
PDI inh: inactive; Vif imaging: inactive; Glyco luc inh: inactive; ERp5 inh: inactive; PvdQ inh: inactive

What do the screens show for `COC(=O)CNC(=S)NC(=O)c1ccc(C(C)(C)C)cc1`?
PDI inh: inactive; Vif imaging: inactive; Glyco luc inh: inactive; ERp5 inh: inactive; PvdQ inh: inactive

What do the screens show for `c1ccc2[nH]c3cc4ncnc4cc3nc2c1`?
PDI inh: inactive; Vif imaging: inactive; Glyco luc inh: 26.1; ERp5 inh: inactive; PvdQ inh: inactive

Results for Cc1ccc(C(=O)NC(CCc2ccccc2)C(=O)O)cc1 (stereo not drawn) ?
PDI inh: inactive; Vif imaging: 118.0; Glyco luc inh: inactive; ERp5 inh: inactive; PvdQ inh: inactive

What do the screens show for `O=C1[C@@H](c2ccccc2)CC[C@@H]2C=CC[C@H]3CCN1[C@@H]32`?
ERp5 inh: 30.8

Results for C[C@@H]1CN([C@@H](C)CO)C(=O)Cc2cc(NC(=O)Nc3cccc4ccccc34)ccc2O[C@H]1CN(C)C(=O)Nc1cccc2ccccc12 ?
ERp5 inh: inactive

What do the screens show for `N#Cc1c(N2CCCC2)nc(N)c2c(N)nc(N3CCCC3)cc12`?
PDI inh: inconclusive; Vif imaging: inactive; Glyco luc inh: 40.7; PvdQ inh: inactive

What do the screens show for `COC(=O)CCC(=O)NC(=S)Nc1sc(C)c(C)c1C(N)=O`?
PDI inh: inactive; Vif imaging: inactive; Glyco luc inh: inconclusive; PvdQ inh: inactive

How did CCOc1ccc(C(=O)CSc2nnc3ccccn23)cc1 do in these assays?
PDI inh: inactive; Vif imaging: inactive; Glyco luc inh: inactive; PvdQ inh: inactive

What do the screens show for `COC(=O)c1cc(N=Nc2sc(N)nc2C)cc(C(=O)OC)c1`?
PDI inh: inactive; Vif imaging: inactive; Glyco luc inh: inactive; ERp5 inh: inactive; PvdQ inh: inactive

Results for CC(=O)C1=C(C)NC(SCC(=O)c2ccc(Cl)c(Cl)c2)=C(C#N)C1c1ccco1 (stereo not drawn) ?
PDI inh: inactive; Vif imaging: 82; Glyco luc inh: inactive; ERp5 inh: inactive; PvdQ inh: inactive

What do the screens show for `Cc1ccc(CSc2nc3c(c(N(C)C)n2)CCCC3)cc1`?
PDI inh: inactive; Vif imaging: inactive; Glyco luc inh: inactive; PvdQ inh: inactive

How did CSc1ccc(CN(C)CC(=O)NCCc2ccccc2)cc1 do in these assays?
PDI inh: inactive; Vif imaging: 69; Glyco luc inh: inactive; ERp5 inh: inactive; PvdQ inh: inactive

How did CCOc1ccccc1NC(=O)CN(c1ccc(OC)cc1)S(=O)(=O)c1c(C)noc1C do in these assays?
PDI inh: inactive; Vif imaging: inactive; Glyco luc inh: 33.5; PvdQ inh: inactive

How did CCCOc1ccc(F)cc1-c1cc(C(=O)Nc2ccc(C(C)C)cc2)[nH]n1 do in these assays?
PDI inh: inactive; Vif imaging: inactive; Glyco luc inh: 55; ERp5 inh: inactive

Results for CCOc1ccc(NC(=O)c2ccccn2)cc1 ?
PDI inh: inactive; Vif imaging: inactive; Glyco luc inh: inactive; ERp5 inh: inactive; PvdQ inh: 36.6

How did CCOC(=O)CCCCC(=O)c1[nH]c(=O)[nH]c1C[n+]1ccc(C)cc1 do in these assays?
PDI inh: inactive; Vif imaging: inactive; Glyco luc inh: inactive; ERp5 inh: inactive; PvdQ inh: inactive

Results for COc1ccc(/C(C)=N/NC(=O)c2ccccc2OCc2ccccc2)c(OC)c1 ?
PDI inh: inactive; Vif imaging: inactive; Glyco luc inh: 32.1; ERp5 inh: inactive; PvdQ inh: inactive

Results for CC(C)CCNc1nc2ccccc2nc1NS(=O)(=O)c1cccs1 ?
PDI inh: inactive; Vif imaging: inactive; Glyco luc inh: inactive; ERp5 inh: inactive; PvdQ inh: inactive

What do the screens show for `COc1ccc(OC)c(/C=C/c2nc3ccccc3[nH]c2=O)c1`?
PDI inh: inactive; Vif imaging: active; Glyco luc inh: inactive; ERp5 inh: inactive; PvdQ inh: inactive

What do the screens show for `C[C@H]1CN([C@@H](C)CO)C(=O)c2cccc(NC(=O)Nc3cccc4ccccc34)c2O[C@@H]1CN(C)C(=O)Nc1ccc(C(F)(F)F)cc1`?
ERp5 inh: 79

How did CCN1/C(=C2/SC(=S)N(NC(C)=O)C2=O)Sc2ccc(Cl)cc21 do in these assays?
PDI inh: inactive; Vif imaging: inactive; Glyco luc inh: inactive; ERp5 inh: inactive; PvdQ inh: inactive

What do the screens show for `CC(=O)c1cccc(NC(=O)CSc2ncc(C(=O)Nc3ccccc3)c(=O)n2C)c1`?
PDI inh: inactive; Vif imaging: inactive; Glyco luc inh: 30.1; ERp5 inh: inactive; PvdQ inh: inactive

How did Cc1nc(Nc2nc(CSc3nc4ccccc4[nH]3)cc(=O)[nH]2)nc2ccccc12 do in these assays?
PDI inh: inactive; Vif imaging: inactive; Glyco luc inh: inactive; PvdQ inh: inactive

Results for COc1ccc(NC(=O)Nc2ccc3c(c2)C(=O)N([C@H](C)CO)C[C@H](C)[C@H](CN(C)S(=O)(=O)c2ccccc2)O3)cc1 ?
ERp5 inh: inactive

Results for COc1cc(OC)c(C(=O)C=Cc2ccc(OC)c(OC)c2)c(OC)c1 ?
PDI inh: inactive; Vif imaging: inactive; Glyco luc inh: inactive; ERp5 inh: inactive; PvdQ inh: inactive

What do the screens show for `COC(=O)c1cn(C(=O)/C=C/c2ccc(OC)c(OC)c2)c2ccccc12`?
PDI inh: inactive; Vif imaging: inactive; Glyco luc inh: 36.4; ERp5 inh: inactive; PvdQ inh: inactive

What do the screens show for `Cc1nc(Cc2nnc(SCC(=O)N3CCN(c4ccc(O)cc4)CC3)o2)cs1`?
PDI inh: inactive; Vif imaging: inactive; Glyco luc inh: inactive; ERp5 inh: inactive; PvdQ inh: inactive

What do the screens show for `Cc1cccc2sc(NC(=O)c3cc(S(=O)(=O)N(C)C)ccc3N3CCCC3)nc12`?
PDI inh: inactive; Vif imaging: inactive; Glyco luc inh: 87; ERp5 inh: inactive; PvdQ inh: inactive

Results for Cc1ccc(-c2nc(CN(C)C3CCOCC3)c(C)o2)s1 ?
PDI inh: inactive; Vif imaging: inactive; Glyco luc inh: inactive; ERp5 inh: inactive; PvdQ inh: inactive

Results for O=C(C[C@H]1C[C@@H]2c3cc(NC(=O)CC4CC4)ccc3O[C@@H]2[C@H](CO)O1)NCc1ccc(-c2ccccc2)cc1 ?
ERp5 inh: inactive

Results for COc1ccc(C(O)c2nc(-c3cc(F)cc(Cl)c3)cs2)cc1 (stereo not drawn) ?
PDI inh: inactive; Vif imaging: inactive; Glyco luc inh: inactive; ERp5 inh: inactive
